# Data as given in PMC7862700, “An all-to-all approach to the identification of sequence-specific readers for epigenetic DNA modifications on cytosine”.
# Assays:
# Assay in all cases: DAPPL (digital affinity profiling via proximity ligation, sequencing); 10 mM Tris-HCl pH 7.5, 50 mM NaCl, 1 mM DTT, 4% glycerol, room temperature, 30 min; GST-TFs on glutathione beads, 16-mer random dsDNA library, 0.1% formaldehyde crosslink after washing; high values mean tight binding
# [1] = biological target: T1, FLI1 (Homo sapiens, UniProt Q01543 1-452); conditions: protein: recombinant; tags: N-terminal GST; dsDNA, one strand shown
# T1 sequence: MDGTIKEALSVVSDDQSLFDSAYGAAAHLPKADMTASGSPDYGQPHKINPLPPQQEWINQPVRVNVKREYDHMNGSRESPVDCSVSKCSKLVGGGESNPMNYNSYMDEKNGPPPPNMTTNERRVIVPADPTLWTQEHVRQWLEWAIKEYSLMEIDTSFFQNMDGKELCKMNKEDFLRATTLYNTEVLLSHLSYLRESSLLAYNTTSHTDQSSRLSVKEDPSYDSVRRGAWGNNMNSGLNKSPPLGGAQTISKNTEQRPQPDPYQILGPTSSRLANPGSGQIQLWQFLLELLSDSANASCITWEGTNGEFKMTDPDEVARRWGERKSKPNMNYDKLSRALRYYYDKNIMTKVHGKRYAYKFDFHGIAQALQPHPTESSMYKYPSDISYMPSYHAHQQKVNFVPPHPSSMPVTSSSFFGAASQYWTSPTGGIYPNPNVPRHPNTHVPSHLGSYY
# Method in brief: (§1)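 Pools were built from human transcription factors expressed in yeast as GST fusions, captured on glutathione beads and DNA-barcoded, along with a tag-only sample. Incubation with 200 nmole of a 16-mer random double-stranded DNA library lasted 30 min at room temperature in Tris/NaCl/DTT/glycerol buffer, and was followed by washing, 0.1% formaldehyde crosslinking, proximity ligation, PCR amplification and Illumina NextSeq500 sequencing. Binding signal is the quotient of each hexamer's read frequency for a factor and its frequency for the tag-only sample.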
# [2] = biological target: T2, ELK1 (Homo sapiens, UniProt P19419 1-428); conditions: protein: recombinant; tags: N-terminal GST; dsDNA, one strand shown
# T2 sequence: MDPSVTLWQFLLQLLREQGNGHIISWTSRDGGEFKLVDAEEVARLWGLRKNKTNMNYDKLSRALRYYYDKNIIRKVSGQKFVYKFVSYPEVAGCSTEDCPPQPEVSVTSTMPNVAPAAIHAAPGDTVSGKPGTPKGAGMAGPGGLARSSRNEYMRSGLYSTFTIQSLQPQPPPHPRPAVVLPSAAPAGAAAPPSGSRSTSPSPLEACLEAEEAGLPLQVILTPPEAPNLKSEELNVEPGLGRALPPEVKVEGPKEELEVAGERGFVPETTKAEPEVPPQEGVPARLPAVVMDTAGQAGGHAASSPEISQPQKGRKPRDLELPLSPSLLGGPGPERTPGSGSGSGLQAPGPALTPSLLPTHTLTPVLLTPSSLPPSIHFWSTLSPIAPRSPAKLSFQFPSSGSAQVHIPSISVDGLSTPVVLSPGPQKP
# Method in brief: as §1
# [3] = biological target: T3, GABPA (Homo sapiens, UniProt Q06546 1-454); conditions: protein: recombinant; tags: N-terminal GST; dsDNA, one strand shown
# T3 sequence: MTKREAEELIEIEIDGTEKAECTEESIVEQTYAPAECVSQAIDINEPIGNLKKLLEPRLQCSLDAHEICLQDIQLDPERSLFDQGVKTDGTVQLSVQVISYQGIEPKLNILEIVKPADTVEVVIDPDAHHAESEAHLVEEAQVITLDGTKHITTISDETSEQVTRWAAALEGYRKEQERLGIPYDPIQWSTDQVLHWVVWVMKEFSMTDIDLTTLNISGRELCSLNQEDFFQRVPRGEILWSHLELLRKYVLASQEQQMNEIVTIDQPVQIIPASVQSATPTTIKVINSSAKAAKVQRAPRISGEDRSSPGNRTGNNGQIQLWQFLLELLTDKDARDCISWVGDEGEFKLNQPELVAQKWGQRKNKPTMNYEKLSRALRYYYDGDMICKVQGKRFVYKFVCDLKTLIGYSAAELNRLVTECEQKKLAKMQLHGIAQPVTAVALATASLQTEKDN
# Method in brief: as §1
# [4] = biological target: T4, ERG (Homo sapiens, UniProt P11308 1-479); conditions: protein: recombinant; tags: N-terminal GST; dsDNA, one strand shown
# T4 sequence: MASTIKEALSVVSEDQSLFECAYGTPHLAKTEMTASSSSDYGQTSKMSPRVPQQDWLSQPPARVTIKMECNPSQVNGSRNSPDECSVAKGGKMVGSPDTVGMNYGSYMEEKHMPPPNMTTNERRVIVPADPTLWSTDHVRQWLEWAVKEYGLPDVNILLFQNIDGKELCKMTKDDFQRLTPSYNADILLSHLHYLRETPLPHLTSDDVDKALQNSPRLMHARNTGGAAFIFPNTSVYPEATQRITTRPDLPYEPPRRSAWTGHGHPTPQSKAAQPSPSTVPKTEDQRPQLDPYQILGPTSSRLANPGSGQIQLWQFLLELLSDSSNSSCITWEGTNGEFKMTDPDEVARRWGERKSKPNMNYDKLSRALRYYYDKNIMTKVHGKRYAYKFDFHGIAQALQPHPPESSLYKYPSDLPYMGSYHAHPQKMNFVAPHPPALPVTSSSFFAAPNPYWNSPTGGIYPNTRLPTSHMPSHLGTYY
# Method in brief: as §1
# [5] = biological target: ELF1 (Homo sapiens, UniProt P32519 1-619); conditions: protein: recombinant; tags: N-terminal GST; dsDNA, one strand shown
# Sequence of ELF1 (P32519 whole entry): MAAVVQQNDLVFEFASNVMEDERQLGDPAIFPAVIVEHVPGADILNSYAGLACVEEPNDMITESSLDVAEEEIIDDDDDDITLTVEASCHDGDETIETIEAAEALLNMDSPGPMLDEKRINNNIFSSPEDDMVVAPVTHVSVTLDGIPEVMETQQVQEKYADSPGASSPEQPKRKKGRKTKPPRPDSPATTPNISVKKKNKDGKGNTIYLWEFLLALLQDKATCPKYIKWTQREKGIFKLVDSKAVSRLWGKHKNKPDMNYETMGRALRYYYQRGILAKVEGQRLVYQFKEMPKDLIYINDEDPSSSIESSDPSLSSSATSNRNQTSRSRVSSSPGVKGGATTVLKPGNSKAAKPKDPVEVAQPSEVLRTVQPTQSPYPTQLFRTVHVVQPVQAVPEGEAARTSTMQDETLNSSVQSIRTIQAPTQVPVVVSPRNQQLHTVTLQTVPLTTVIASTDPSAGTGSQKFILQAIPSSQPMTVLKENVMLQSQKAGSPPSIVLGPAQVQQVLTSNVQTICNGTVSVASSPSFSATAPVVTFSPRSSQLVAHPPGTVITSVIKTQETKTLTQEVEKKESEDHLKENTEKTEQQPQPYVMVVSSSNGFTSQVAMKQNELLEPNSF
# Method in brief: as §1
# [6] = biological target: T5, EHF (Homo sapiens, UniProt Q9NZC4 1-300); conditions: protein: recombinant; tags: N-terminal GST; dsDNA, one strand shown
# T5 sequence: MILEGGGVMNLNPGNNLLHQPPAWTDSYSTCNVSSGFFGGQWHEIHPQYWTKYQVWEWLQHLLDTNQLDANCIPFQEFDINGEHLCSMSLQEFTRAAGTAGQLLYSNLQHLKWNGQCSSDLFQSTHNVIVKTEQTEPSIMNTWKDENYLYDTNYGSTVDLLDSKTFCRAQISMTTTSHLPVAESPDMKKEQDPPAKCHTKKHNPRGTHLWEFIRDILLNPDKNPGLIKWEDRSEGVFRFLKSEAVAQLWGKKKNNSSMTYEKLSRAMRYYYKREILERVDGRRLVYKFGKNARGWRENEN
# Method in brief: as §1
# [7] = biological target: SPI1 (Homo sapiens, UniProt P17947 1-270); conditions: protein: recombinant; tags: N-terminal GST; dsDNA, one strand shown
# Method in brief: as §1
# [8] = biological target: SPIB (Homo sapiens, UniProt Q01892 1-262); conditions: protein: recombinant; tags: N-terminal GST; dsDNA, one strand shown
# Sequence of SPIB (Q01892 whole entry): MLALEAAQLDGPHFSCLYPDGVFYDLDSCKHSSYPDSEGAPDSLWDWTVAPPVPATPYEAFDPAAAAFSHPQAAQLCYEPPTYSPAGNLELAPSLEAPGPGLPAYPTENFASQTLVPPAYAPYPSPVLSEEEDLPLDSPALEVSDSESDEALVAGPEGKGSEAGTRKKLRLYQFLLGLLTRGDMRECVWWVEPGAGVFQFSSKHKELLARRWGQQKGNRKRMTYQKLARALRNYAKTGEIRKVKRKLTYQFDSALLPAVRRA
# Method in brief: as §1
# [9] = biological target: T6, ELK3 (Homo sapiens, UniProt P41970 1-407); conditions: protein: recombinant; tags: N-terminal GST; dsDNA, one strand shown
# T6 sequence: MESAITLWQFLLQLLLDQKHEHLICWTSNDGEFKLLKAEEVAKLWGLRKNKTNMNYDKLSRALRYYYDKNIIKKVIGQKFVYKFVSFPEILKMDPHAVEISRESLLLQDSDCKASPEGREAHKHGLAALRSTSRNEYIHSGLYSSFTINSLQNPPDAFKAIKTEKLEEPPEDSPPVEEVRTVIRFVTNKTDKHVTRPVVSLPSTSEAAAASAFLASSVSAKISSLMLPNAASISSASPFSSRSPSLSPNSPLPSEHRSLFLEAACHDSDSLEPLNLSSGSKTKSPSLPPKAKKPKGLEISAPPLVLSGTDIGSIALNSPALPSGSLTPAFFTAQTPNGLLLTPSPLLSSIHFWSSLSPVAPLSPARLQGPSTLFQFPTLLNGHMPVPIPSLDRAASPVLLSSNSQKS
# Method in brief: as §1
# [10] = biological target: T7, FEV (Homo sapiens, UniProt Q99581 1-238); conditions: protein: recombinant; tags: N-terminal GST; dsDNA, one strand shown
# T7 sequence: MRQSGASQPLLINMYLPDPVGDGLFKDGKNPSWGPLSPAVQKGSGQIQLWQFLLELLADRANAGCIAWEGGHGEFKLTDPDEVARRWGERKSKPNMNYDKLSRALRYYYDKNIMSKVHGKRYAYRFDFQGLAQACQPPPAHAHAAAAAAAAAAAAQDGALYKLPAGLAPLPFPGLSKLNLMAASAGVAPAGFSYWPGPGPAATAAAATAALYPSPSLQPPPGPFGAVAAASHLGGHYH
# Method in brief: as §1
# [11] = biological target: ETV5 (Homo sapiens, UniProt P41161 1-510); conditions: protein: recombinant; tags: N-terminal GST; dsDNA, one strand shown
# Sequence of ETV5 (P41161 whole entry): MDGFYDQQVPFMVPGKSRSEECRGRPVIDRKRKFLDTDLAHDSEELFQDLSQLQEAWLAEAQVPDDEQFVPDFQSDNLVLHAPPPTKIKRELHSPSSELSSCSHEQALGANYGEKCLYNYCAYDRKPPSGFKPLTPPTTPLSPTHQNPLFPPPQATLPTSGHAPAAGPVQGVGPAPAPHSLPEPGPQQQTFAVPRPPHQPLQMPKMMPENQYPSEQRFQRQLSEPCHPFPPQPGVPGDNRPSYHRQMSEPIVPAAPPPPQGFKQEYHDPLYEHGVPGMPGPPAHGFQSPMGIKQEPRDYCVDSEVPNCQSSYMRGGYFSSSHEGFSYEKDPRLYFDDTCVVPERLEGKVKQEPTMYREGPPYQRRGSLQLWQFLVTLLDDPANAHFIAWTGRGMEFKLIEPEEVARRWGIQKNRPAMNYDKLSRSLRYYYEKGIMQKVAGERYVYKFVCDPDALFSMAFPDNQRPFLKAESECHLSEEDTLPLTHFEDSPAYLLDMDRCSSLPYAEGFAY
# Method in brief: as §1
# [12] = biological target: HSF1 (Homo sapiens, UniProt Q00613 1-529); conditions: protein: recombinant; tags: N-terminal GST; chain copies: 3; dsDNA, one strand shown
# Sequence of HSF1 (Q00613 whole entry): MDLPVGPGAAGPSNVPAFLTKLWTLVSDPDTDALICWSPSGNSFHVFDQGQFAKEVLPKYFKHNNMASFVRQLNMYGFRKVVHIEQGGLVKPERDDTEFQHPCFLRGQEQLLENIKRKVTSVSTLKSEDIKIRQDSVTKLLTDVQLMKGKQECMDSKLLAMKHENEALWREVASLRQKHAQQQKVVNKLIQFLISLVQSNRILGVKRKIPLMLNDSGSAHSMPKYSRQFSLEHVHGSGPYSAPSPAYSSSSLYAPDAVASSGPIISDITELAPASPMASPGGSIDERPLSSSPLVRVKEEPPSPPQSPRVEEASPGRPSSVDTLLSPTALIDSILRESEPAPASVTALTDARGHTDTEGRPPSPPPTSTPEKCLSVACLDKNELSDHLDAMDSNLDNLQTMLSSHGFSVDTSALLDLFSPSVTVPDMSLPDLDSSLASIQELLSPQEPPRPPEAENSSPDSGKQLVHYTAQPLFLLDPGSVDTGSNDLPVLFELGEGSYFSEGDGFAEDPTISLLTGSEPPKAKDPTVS
# Method in brief: as §1
# [13] = biological target: T8, SPIC (Homo sapiens, UniProt Q8N5J4 1-248); conditions: protein: recombinant; tags: N-terminal GST; dsDNA, one strand shown
# T8 sequence: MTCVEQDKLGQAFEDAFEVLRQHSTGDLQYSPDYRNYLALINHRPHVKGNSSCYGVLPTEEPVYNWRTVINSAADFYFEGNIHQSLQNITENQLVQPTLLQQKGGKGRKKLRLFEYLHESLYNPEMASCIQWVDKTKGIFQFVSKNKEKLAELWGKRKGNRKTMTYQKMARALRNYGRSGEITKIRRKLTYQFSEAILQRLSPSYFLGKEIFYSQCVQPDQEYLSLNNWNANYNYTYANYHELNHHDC
# Method in brief: as §1
# [14] = biological target: ELF4 (Homo sapiens, UniProt Q99607 1-663); conditions: protein: recombinant; tags: N-terminal GST; dsDNA, one strand shown
# Sequence of ELF4 (Q99607 whole entry): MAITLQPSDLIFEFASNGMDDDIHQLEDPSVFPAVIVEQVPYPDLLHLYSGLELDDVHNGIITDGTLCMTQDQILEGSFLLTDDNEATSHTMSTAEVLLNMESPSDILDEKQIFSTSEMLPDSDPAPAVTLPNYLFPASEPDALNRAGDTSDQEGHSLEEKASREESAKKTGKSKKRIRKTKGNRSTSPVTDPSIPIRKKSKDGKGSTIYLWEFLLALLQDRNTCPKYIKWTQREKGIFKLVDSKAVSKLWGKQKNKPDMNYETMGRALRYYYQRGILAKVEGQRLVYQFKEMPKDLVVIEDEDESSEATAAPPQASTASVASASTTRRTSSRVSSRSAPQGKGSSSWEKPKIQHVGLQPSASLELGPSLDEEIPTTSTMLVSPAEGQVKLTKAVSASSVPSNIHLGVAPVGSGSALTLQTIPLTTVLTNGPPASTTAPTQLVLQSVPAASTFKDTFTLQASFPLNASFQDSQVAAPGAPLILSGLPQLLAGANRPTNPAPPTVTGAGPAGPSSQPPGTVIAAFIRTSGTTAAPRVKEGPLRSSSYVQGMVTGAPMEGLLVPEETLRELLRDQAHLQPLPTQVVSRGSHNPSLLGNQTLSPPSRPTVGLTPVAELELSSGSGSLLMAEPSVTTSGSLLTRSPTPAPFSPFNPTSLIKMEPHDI
# Method in brief: as §1
# [15] = biological target: T9, ELK4 (Homo sapiens, UniProt P28324-2 1-405); conditions: protein: recombinant; tags: N-terminal GST; dsDNA, one strand shown
# T9 sequence: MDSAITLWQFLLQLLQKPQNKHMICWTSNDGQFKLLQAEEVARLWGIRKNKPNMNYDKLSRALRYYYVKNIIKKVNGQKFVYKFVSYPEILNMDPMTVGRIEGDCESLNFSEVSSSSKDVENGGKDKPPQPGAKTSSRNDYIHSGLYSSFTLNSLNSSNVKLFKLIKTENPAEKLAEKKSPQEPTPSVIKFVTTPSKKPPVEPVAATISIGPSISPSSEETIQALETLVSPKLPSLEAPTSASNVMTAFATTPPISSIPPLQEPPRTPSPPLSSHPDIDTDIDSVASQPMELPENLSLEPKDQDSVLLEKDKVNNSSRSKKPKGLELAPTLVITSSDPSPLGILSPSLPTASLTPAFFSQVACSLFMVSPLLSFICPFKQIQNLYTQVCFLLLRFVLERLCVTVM
# Method in brief: as §1
# [16] = biological target: T10, ETV2 (Homo sapiens, UniProt O00321 1-342); conditions: protein: recombinant; tags: N-terminal GST; dsDNA, one strand shown
# T10 sequence: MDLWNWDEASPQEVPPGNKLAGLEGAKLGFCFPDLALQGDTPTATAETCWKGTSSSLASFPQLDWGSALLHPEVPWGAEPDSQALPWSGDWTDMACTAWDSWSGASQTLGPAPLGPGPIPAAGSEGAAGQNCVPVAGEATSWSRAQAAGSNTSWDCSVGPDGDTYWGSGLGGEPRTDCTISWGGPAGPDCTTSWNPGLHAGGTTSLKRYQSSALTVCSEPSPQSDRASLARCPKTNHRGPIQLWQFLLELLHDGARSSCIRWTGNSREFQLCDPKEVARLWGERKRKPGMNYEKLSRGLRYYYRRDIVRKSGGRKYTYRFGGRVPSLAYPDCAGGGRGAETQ
# Method in brief: as §1
# [17] = biological target: T11, ELF3 (Homo sapiens, UniProt P78545 1-371); conditions: protein: recombinant; tags: N-terminal GST; dsDNA, one strand shown
# T11 sequence: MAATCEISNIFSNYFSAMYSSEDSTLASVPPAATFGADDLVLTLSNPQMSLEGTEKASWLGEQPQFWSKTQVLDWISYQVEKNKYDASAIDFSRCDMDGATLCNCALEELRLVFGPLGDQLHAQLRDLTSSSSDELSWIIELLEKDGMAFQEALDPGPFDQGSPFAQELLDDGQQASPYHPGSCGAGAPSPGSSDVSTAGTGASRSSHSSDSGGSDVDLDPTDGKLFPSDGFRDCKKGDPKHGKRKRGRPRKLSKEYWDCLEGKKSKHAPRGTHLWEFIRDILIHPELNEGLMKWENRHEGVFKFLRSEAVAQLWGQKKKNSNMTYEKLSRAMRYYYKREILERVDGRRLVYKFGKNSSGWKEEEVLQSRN
# Method in brief: as §1
# [18] = biological target: CRX (Homo sapiens, UniProt O43186 1-299); conditions: protein: recombinant; tags: N-terminal GST; dsDNA, one strand shown
# Sequence of CRX (O43186 whole entry): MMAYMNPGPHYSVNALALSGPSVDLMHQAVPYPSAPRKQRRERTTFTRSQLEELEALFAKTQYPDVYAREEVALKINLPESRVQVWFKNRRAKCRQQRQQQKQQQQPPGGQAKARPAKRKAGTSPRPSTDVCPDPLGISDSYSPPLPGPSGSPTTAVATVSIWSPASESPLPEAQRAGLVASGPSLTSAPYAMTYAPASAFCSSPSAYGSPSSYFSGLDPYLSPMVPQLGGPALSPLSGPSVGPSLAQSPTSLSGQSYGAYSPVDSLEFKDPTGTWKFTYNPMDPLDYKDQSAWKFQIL
# Method in brief: as §1
# [19] = biological target: ETV1 (Homo sapiens, UniProt P50549 1-477); conditions: protein: recombinant; tags: N-terminal GST; dsDNA, one strand shown
# Sequence of ETV1 (P50549 whole entry): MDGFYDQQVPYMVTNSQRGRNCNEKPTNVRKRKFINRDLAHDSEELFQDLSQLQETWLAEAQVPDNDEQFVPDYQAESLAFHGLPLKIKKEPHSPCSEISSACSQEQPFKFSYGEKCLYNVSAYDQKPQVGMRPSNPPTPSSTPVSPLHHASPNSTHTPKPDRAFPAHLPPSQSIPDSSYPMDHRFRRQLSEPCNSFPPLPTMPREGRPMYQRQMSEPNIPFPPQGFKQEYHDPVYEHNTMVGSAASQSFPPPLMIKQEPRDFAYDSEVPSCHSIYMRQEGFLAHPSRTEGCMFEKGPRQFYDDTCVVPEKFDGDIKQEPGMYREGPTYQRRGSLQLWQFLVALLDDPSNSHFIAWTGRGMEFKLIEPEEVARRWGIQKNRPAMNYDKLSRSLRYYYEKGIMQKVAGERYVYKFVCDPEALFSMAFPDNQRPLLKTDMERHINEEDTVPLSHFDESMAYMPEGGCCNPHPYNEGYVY
# Method in brief: as §1
sequence,measurement,setting,value
CGCCTC,binding signal,[1],"1.47 fold enrichment (6-mer frequency, TF over GST control)"
same,binding signal,[2],"1.49 fold enrichment (6-mer frequency, TF over GST control)"
same,binding signal,[3],"1.41 fold enrichment (6-mer frequency, TF over GST control)"
same,binding signal,[4],"1.39 fold enrichment (6-mer frequency, TF over GST control)"
same,binding signal,[5],"1.49 fold enrichment (6-mer frequency, TF over GST control)"
same,binding signal,[6],"1.4 fold enrichment (6-mer frequency, TF over GST control)"
same,binding signal,[7],"1.27 fold enrichment (6-mer frequency, TF over GST control)"
same,binding signal,[8],"1.51 fold enrichment (6-mer frequency, TF over GST control)"
same,binding signal,[9],"1.46 fold enrichment (6-mer frequency, TF over GST control)"
same,binding signal,[10],"1.45 fold enrichment (6-mer frequency, TF over GST control)"
same,binding signal,[11],"1.4 fold enrichment (6-mer frequency, TF over GST control)"
same,binding signal,[12],"1.1 fold enrichment (6-mer frequency, TF over GST control)"
same,binding signal,[13],"1.33 fold enrichment (6-mer frequency, TF over GST control)"
same,binding signal,[14],"1.39 fold enrichment (6-mer frequency, TF over GST control)"
same,binding signal,[15],"1.14 fold enrichment (6-mer frequency, TF over GST control)"
same,binding signal,[16],"1.51 fold enrichment (6-mer frequency, TF over GST control)"
same,binding signal,[17],"1.49 fold enrichment (6-mer frequency, TF over GST control)"
same,binding signal,[18],"1.05 fold enrichment (6-mer frequency, TF over GST control)"
same,binding signal,[19],"1.42 fold enrichment (6-mer frequency, TF over GST control)"
